# Data published in the supplement of paper PMC8728848.
# Many of the other results were omitted from the sample, so the strongest signals are more common in it than they were.
# B1: Clec18A (Homo sapiens) (protein)
# chain: PFHTCDLRIDGDCFMVSSEADTYYRARMKCQRKGGVLAQIKRQKVQDILAFYLGRLETTNEVIDSDFETRNFWIGLTYKTAKDSFRWATGEHQAFTSFAFGQPDNHGFGNCVELQASAAFNWNDQRCKTRNRYICQ
# Columns and labels:
# Assay in all cases: glycan array binding signal (z-score within array); higher = stronger binding
# Conditions in all cases: glycan notation: IUPAC condensed, linker removed
# [1] = biological target: Fuc(a1-2)Gal
# How it was run: (§1)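 The binding signal is a Z-score computed within each array. Data were drawn from 3228 arrays in the Consortium for Functional Glycomics database, restricted to those with a known protein sequence. Scores were averaged over arrays of the same protein sequence at different concentrations or buffers, and over linkers, and negative values can be taken as non-binding.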
# [2] = biological target: Fuc(a1-2)Gal(b1-4)GlcNAc(b1-3)GalNAc
# How it was run: as §1
# [3] = biological target: Fuc(a1-2)Gal(b1-4)[Fuc(a1-3)]GlcNAc
# How it was run: as §1
# [4] = biological target: Fuc(a1-2)[Gal(a1-3)]Gal(b1-3)GlcNAc(b1-6)GalNAc
# How it was run: as §1
# [5] = biological target: Fuc(a1-2)[GalNAc(a1-3)]Gal(b1-3)GlcNAc(b1-2)Man(a1-3)[Fuc(a1-2)[GalNAc(a1-3)]Gal(b1-3)GlcNAc(b1-2)Man(a1-6)]Man(b1-4)GlcNAc(b1-4)GlcNAc
# How it was run: as §1
# [6] = biological target: Fuc(a1-2)[GalNAc(a1-3)]Gal(b1-4)GlcNAc(b1-2)Man(a1-3)[Fuc(a1-2)[GalNAc(a1-3)]Gal(b1-4)GlcNAc(b1-2)Man(a1-6)]Man(b1-4)GlcNAc(b1-4)GlcNAc
# How it was run: as §1
# [7] = biological target: Fuc(a1-2)[GalNAc(a1-3)]Gal(b1-4)GlcNAc(b1-3)Gal(b1-4)GlcNAc(b1-3)Gal(b1-4)GlcNAc
# How it was run: as §1
# [8] = biological target: Fuc(a1-2)[GalNAc(a1-3)]Gal(b1-4)[Fuc(a1-3)]GlcNAc
# How it was run: as §1
# [9] = biological target: Fuc(a1-3)GlcNAc
# How it was run: as §1
# [10] = biological target: Fuc(a1-3)[Gal(b1-4)]GlcNAc(b1-3)GalNAc
# How it was run: as §1
# [11] = biological target: Fuc(a1-3)[Gal3S(b1-4)]GlcNAc
# How it was run: as §1
# [12] = biological target: Fuc(a1-3)[GalNAc(b1-4)]GlcNAc
# How it was run: as §1
# [13] = biological target: Gal(a1-3)Gal(b1-3)GlcNAc(b1-3)GalNAc
# How it was run: as §1
# [14] = biological target: Gal(a1-3)[Gal(a1-4)]Gal(b1-4)GlcNAc
# How it was run: as §1
# [15] = biological target: Gal(b1-3)Gal
# How it was run: as §1
# [16] = biological target: Gal(b1-3)GlcNAc(b1-2)Man
# How it was run: as §1
# [17] = biological target: Gal(b1-3)GlcNAc(b1-2)Man(a1-3)[Gal(b1-3)GlcNAc(b1-2)Man(a1-6)]Man(b1-4)GlcNAc(b1-4)GlcNAc
# How it was run: as §1
# [18] = biological target: Gal(b1-3)GlcNAc(b1-3)Gal(b1-3)GlcNAc
# How it was run: as §1
# [19] = biological target: Gal(b1-3)[Fuc(a1-4)]GlcNAc(b1-3)Gal(b1-3)[Fuc(a1-4)]GlcNAc
# How it was run: as §1
# [20] = biological target: Gal(b1-4)GlcNAc(b1-2)Man(a1-3)[Gal(b1-4)GlcNAc(b1-2)Man(a1-6)]Man(b1-4)GlcNAc(b1-4)GlcNAc
# How it was run: as §1
# [21] = biological target: Gal(b1-4)GlcNAc(b1-2)[Gal(b1-4)GlcNAc(b1-6)]Man(a1-6)[Gal(b1-4)GlcNAc(b1-2)Man(a1-3)]Man(b1-4)GlcNAc(b1-4)[Fuc(a1-6)]GlcNAc
# How it was run: as §1
# [22] = biological target: Gal(b1-4)GlcNAc(b1-3)Gal(b1-4)GlcNAc
# How it was run: as §1
# [23] = biological target: Gal(b1-4)GlcNAc(b1-3)Gal(b1-4)GlcNAc(b1-3)Gal(b1-4)GlcNAc
# How it was run: as §1
# [24] = biological target: Gal(b1-4)GlcNAc(b1-3)Gal(b1-4)GlcNAc(b1-3)Gal(b1-4)GlcNAc(b1-2)[Gal(b1-4)GlcNAc(b1-3)Gal(b1-4)GlcNAc(b1-3)Gal(b1-4)GlcNAc(b1-6)]Man(a1-6)[Gal(b1-4)GlcNAc(b1-3)Gal(b1-4)GlcNAc(b1-3)Gal(b1-4)GlcNAc(b1-2)Man(a1-3)]Man(b1-4)GlcNAc(b1-4)[Fuc(a1-6)]GlcNAc
# How it was run: as §1
# [25] = biological target: Gal(b1-4)GlcNAc(b1-3)Gal(b1-4)GlcNAc(b1-3)Gal(b1-4)GlcNAc(b1-3)Gal(b1-4)GlcNAc(b1-3)Gal(b1-4)GlcNAc(b1-2)Man(a1-3)[Gal(b1-4)GlcNAc(b1-3)Gal(b1-4)GlcNAc(b1-3)Gal(b1-4)GlcNAc(b1-3)Gal(b1-4)GlcNAc(b1-3)Gal(b1-4)GlcNAc(b1-2)Man(a1-6)]Man(b1-4)GlcNAc(b1-4)GlcNAc
# How it was run: as §1
binder,measurement,setting,value
B1,glycan array binding signal (z-score),[1],-0.536
same,glycan array binding signal (z-score),[2],-0.366
same,glycan array binding signal (z-score),[3],-0.32
same,glycan array binding signal (z-score),[4],1.74
same,glycan array binding signal (z-score),[5],-0.538
same,glycan array binding signal (z-score),[6],4.62
same,glycan array binding signal (z-score),[7],-0.814
same,glycan array binding signal (z-score),[8],-0.083
same,glycan array binding signal (z-score),[9],-0.783
same,glycan array binding signal (z-score),[10],-0.458
same,glycan array binding signal (z-score),[11],0.178
same,glycan array binding signal (z-score),[12],0.38
same,glycan array binding signal (z-score),[13],-0.324
same,glycan array binding signal (z-score),[14],2.29
same,glycan array binding signal (z-score),[15],-0.801
same,glycan array binding signal (z-score),[16],-0.886
same,glycan array binding signal (z-score),[17],0.56
same,glycan array binding signal (z-score),[18],4.51
same,glycan array binding signal (z-score),[19],0.734
same,glycan array binding signal (z-score),[20],1.15
same,glycan array binding signal (z-score),[21],3.1
same,glycan array binding signal (z-score),[22],3.23
same,glycan array binding signal (z-score),[23],0.45
same,glycan array binding signal (z-score),[24],3.83
same,glycan array binding signal (z-score),[25],0.263
